The campaign covered roughly 5,500 compounds. About 2,000 (36%) were called active. About 18% were inconclusive and are not listed. Cut-off read from the data, not from the text of the source: active = normalized growth mostly below about 0.91 (no sharp cut-off); inconclusive = no clear call, values can overlap the other calls; inactive = mostly above about 0.92. The list shows a part of the results.
Test: chemical genetic growth profiling, strain panel (AID 1159580);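 note: tested at 20 µM; growth read once vehicle control cultures reached saturation at 30 °C; 1 = growth at the plate median or of vehicle wells; lower values mean less growth of the strain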
Conditions: S. cerevisiae deletion strains, growth OD

Measured: normalized growth

NC(=O)CCC(N)C(=O)O (configuration not stated)
inactive: locus YAL013W, strain DEP1, active compounds read low 1.02 | locus YAL040C, strain CLN3, active compounds read low 0.998 | locus YCL061C, strain MRC1 (second series), active compounds read low 1 | locus YDR150W, strain NUM1, active compounds read low 0.999 | locus YDR363W, strain ESC2, active compounds read low 1.01 | locus YER002W, strain NOP16, active compounds read low 1.02 | locus YGR229C, strain SMI1, active compounds read low 1.04 | locus YJR075W, strain HOC1, active compounds read low 1.01 | locus YMR263W, strain SAP30, active compounds read low 0.997 | locus YNL128W, strain TEP1, active compounds read low 0.987 | locus YNL153C, strain GIM3, active compounds read low 0.99 | locus YNL175C, strain NOP13, active compounds read low 0.996 | locus YNL197C, strain WHI3, active compounds read low 0.997 | locus YNL224C, strain SQS1, active compounds read low 0.993 | locus YNL322C, strain KRE1, active compounds read low 1.01 | locus YOR083W, strain WHI5 (second series), active compounds read low 1.01 | locus YPL055C, strain LGE1, active compounds read low 1.03

From PubChem BioAssay AID1159580 (chemical genetic matrix, 2015)
